In PubChem BioAssay (NCATS) one finds Potency data, which are given here for 17 compounds.

Molecules are shown by their SMILES. Results filed as inconclusive are left out. Values without a mark were called inactive. Calls of active or inactive are those of the source. The call rests on the fitted dose curve; in most records, active means well fitted curve in the direction sought with a large enough effect; inconclusive means small, poorly fitted or top-dose-only effect, or another doubt; inactive means no such curve, though single readings can be large; an effect the other way counts as inactive or inconclusive.

Assay [1] can be described thus: Quantitative High-Throughput drug screen in 47 multiple myeloma cell lines against the NCATS MIPE library collection: KMS26_JCRB cell viability assay (AID 1918975). Further: nearly all actives have a fitted effect of over 45% in size. Put shortly: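 Luminescent ATP measurement with CellTiter-Glo gives viability, scaled between DMSO-only wells (100%) and media-only wells (0%). Cells, 500 per well, faced library compounds for 48 hours at 37C.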

Assay [2] can be described thus: Quantitative High-Throughput drug screen in 47 multiple myeloma cell lines against the NCATS MIPE library collection: MOLP8_DSMZ cell viability assay (AID 1918977). Further: nearly all actives have a fitted effect of over 45% in size. Put shortly: (§1)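 Plated at 500 cells per well, myeloma lines received MIPE 4.0 compounds by pin tool. Following 48 h culture at 37 °C, CellTiter-Glo luminescence gave viability relative to DMSO and media-only controls.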

The nature of assay [3]: Quantitative High-Throughput drug screen in 47 multiple myeloma cell lines against the NCATS MIPE library collection: NCIH929_DSMZ cell viability assay (AID 1918978). Further: nearly all actives have a fitted effect of over 35% in size. Put shortly: as §1
Assay [4] is described as follows: Quantitative High-Throughput drug screen in 47 multiple myeloma cell lines against the NCATS MIPE library collection: MM1S_ATCC cell viability assay (AID 1918980). Further: nearly all actives have a fitted effect of over 45% in size. Put shortly:
as §1

A short description of assay [5]: Quantitative High-Throughput drug screen in 47 multiple myeloma cell lines against the NCATS MIPE library collection: MM1R_ATCC cell viability assay (AID 1918981). Further: nearly all actives have a fitted effect of over 35% in size. The method in brief: as §1
Assay [6] can be described thus: Quantitative High-Throughput drug screen in 47 multiple myeloma cell lines against the NCATS MIPE library collection: LP1_DSMZ cell viability assay (AID 1918982). Further: nearly all actives have a fitted effect of over 35% in size. The method in brief:
as §1

Assay [7] can be described thus: Quantitative High-Throughput drug screen in 47 multiple myeloma cell lines against the NCATS MIPE library collection: KMS28PE_JCRB cell viability assay (AID 1918983). Further: nearly all actives have a fitted effect of over 35% in size. Put shortly:
as §1

The nature of assay [8]: Quantitative High-Throughput drug screen in 47 multiple myeloma cell lines against the NCATS MIPE library collection: OCIMY1_PLB cell viability assay (AID 1918979). Further: nearly all actives have a fitted effect of over 35% in size. On viability: series mostly up to about 46 µM. Put shortly: as §1
Assay [9] can be described thus: Quantitative High-Throughput drug screen in 47 multiple myeloma cell lines against the NCATS MIPE library collection: L363_DSMZ cell viability assay (AID 1918984). Further: nearly all actives have a fitted effect of over 40% in size. The method in brief: as §1
Assay [10] is described as follows: Quantitative High-Throughput drug screen in 47 multiple myeloma cell lines against the NCATS MIPE library collection: MMM1_PLB cell viability assay (AID 1918976). Further: nearly all actives have a fitted effect of over 35% in size. Put shortly: as §1
Potency means the concentration at half of the fitted maximal effect.

For `CN(C)c1nc(Cc2ccc(NC(=O)c3ccc4ccccc4c3)cc2)nc(Cl)c1CC(=O)O`, the Potency entry in assay [1], in [2], in assay [3], in assay [5], in assay [6] and in [7] was “inactive” throughout. In [4], the Potency was 2.96 µM (active).

In the case of `CNC(=O)c1cc(Oc2ccc(NC(=O)Nc3cc(C(C)(C)C)nn3-c3ccc4ncccc4c3)c(F)c2)ccn1`, the Potency in [1] is 9.35 µM (active); in assay [2], 4.18 µM (active); in assay [3], 4690 nM (active); in assay [8], 16.6 µM (active); in [4], 11.8 µM (active); in [5] it was 7.43 µM (active). Besides, the Potency in assay [7] was 9.35 µM (active); in [9], 18.7 µM (active).

With `CC(C)c1nn(-c2c(Cl)cccc2Cl)c2nc(Cc3ccc(OCCO)cc3)[nH]c(=O)c12`, the Potency in [1] is 0.148 µM (active); in assay [2] it was 0.132 µM (active); in [3] it was 105 nM (active); in [8], 0.235 µM (active); in [4] it was 0.0418 µM (active); in assay [5], 0.0418 µM (active). The Potency in assay [6] was 0.132 µM (active); in assay [7] it was 0.296 µM (active).

With `COc1cc2c(Oc3ccc4[nH]c(C)cc4c3F)ncnc2cc1OCCCN1CCCC1`, the Potency is 29.6 µM (active) in assay [1]; 23.5 µM (active) in assay [10]; 7430 nM (active) in assay [3]; 18.7 µM (active) in assay [4]; 20.9 µM (active) in assay [7].

`CCN1CCN(CC(=O)Nc2ccc(-c3cccc4c(=O)cc(N5CCOCC5)oc34)c3sc4ccccc4c23)CC1`: the Potency is 1.32 µM (active) in assay [1]; 0.526 µM (active) in assay [2]; 187 nM (active) in [3]; 5.9 µM (active) in [8]; 7.43 µM (active) in assay [4]; 1.48 µM (active) in assay [5]. Moreover, the Potency is 1.48 µM (active) in assay [6], 5.26 µM (active) in [7] and 0.0332 µM (active) in [9].

Consider `Nc1ccc(C(=O)c2cc3c(ccc4ccccc43)[nH]2)cc1`, for which the Potency in assay [1] is 16.6 µM (active); in assay [10], 6.62 µM (active); in assay [3], 18700 nM (active); in assay [6], 5.26 µM (active); in assay [7], 9.35 µM (active).

Consider `CC(=O)Nc1nc(C)c(-c2ccc(Cl)c(S(=O)(=O)NCCO)c2)s1`, for which the Potency in assay [1] is 7.43 µM (active); in assay [2] it was 9.35 µM (active); in [3] it was 833 nM (active); in [8] it was 11.8 µM (active); in [4], 1.48 µM (active); in assay [6], 3.32 µM (active). The Potency is 16.6 µM (active) in assay [7] and 1.18 µM (active) in assay [9].

In the case of `C[C@H]1C[C@@H]2[C@@H]([C@@H](O)C[C@@]3(C)[C@H]2CC[C@]3(O)C(=O)CO)[C@@]2(C)C=CC(=O)C=C12`, the Potency entry in [1], in [10], in assay [3], in [5] and in [7] was “inactive” in each case.

As for `Nc1ccccc1NC(=O)c1ccc(CNc2nccc(-c3cccnc3)n2)cc1`, the Potency is 1.32 µM (active) in assay [1]; 1.18 µM (active) in [2]; 1180 nM (active) in [3]; 3.32 µM (active) in assay [8]; 0.935 µM (active) in assay [4]; 2.09 µM (active) in assay [6]. Also, the Potency in assay [7] was 2.96 µM (active); in assay [9] it was 1.18 µM (active).

In the case of `C[C@@H](Oc1cc(-n2cnc3ccc(CN4CCN(C)CC4)cc32)sc1C(N)=O)c1ccccc1C(F)(F)F`, the Potency in assay [1] was 5.26 µM (active); in assay [10], 16.6 µM (active); in assay [3], 20900 nM (active); in assay [4], 2.35 µM (active); in assay [5], 0.059 µM (active); in [7] it was 0.0935 µM (active). Also, the Potency in assay [9] was 0.0118 µM (active).

As to `CC(C)=CCCC(C)=CCCC(C)=CCSc1ccccc1C(=O)O`, the Potency was 4.18 µM (active) in assay [1]; 1.48 µM (active) in assay [2]; 526 nM (active) in assay [3]; 0.0332 µM (active) in [8]; 5.26 µM (active) in assay [4]; 3.32 µM (active) in [5]. Also, the Potency in [7] is 1.66 µM (active).

In the case of `COc1ccc2c(c1)CC[C@@H](CN(C)CC(=O)O)[C@H]2c1ccccc1`, the Potency in assay [1] was 1.87 µM (active); in assay [10] it was 14.8 µM (active); in assay [3], 5260 nM (active); in [4], 9.35 µM (active); in assay [5], 3.72 µM (active); in assay [7], 4.18 µM (active). Besides, the Potency in assay [9] is 1.66 µM (active).

For `CN(C1CCc2c(c3ccccc3n2CC(=O)O)C1)S(=O)(=O)c1ccc(F)cc1` (configuration not stated), the Potency result in assay [1], in [2], in assay [3] and in [8] was “inactive” throughout. The Potency in [4] and in assay [9] was 1.48 µM (active) each time.

`CCN1CCN(Cc2ccc(-c3cc4c(N[C@H](C)c5ccccc5)ncnc4[nH]3)cc2)CC1`: the Potency was 0.935 µM (active) in [1], 18.7 µM (active) in [10], 3.32 µM (active) in [8] and 0.0235 µM (active) in assay [9].

Turning to `CN1CCN(c2cc(C(=O)Nc3ccc4c(c3)-c3c(c(C(N)=O)nn3-c3ccc(F)cc3)CC4)c(Cl)cn2)CC1`, the Potency was 10.5 µM (active) in assay [1]; 26.4 µM (active) in [2]; 743 nM (active) in [3]; 26.4 µM (active) in [8]; 3.32 µM (active) in assay [4]; 23.5 µM (active) in assay [7]. Besides, the Potency in assay [9] was 4.18 µM (active).

In the case of `O=c1[nH]nc(Sc2ncc([N+](=O)[O-])s2)n1-c1ccc2c(c1)OCCO2`, the Potency in assay [1] is 1.48 µM (active); in assay [2], 1.48 µM (active); in assay [3], 833 nM (active); in [8], 3.72 µM (active); in assay [4] it was 2.35 µM (active); in assay [5] it was 1.32 µM (active). In addition, the Potency in [6] is 6.62 µM (active); in [7], 3.32 µM (active); in assay [9], 3.72 µM (active).

With `Cc1[nH]c2ccccc2c1CCNCc1ccc(C=CC(=O)NO)cc1`, the Potency in assay [1] was 0.0662 µM (active); in [2], 0.0526 µM (active); in assay [3] it was 52.6 nM (active); in assay [8], 0.166 µM (active); in assay [4], 0.0743 µM (active); in assay [5], 0.0296 µM (active). For the same compound, the Potency in assay [7] was 0.059 µM (active).
